Measured values: PubChem BioAssay (NCI)
About 83,000 compounds went through this panel and 20% of them were active in at least one assay; those are over-represented in the sample as a whole.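 Cell lines were cultured in 96-well plates, exposed to a single compound concentration, and assessed for percent growth 48 hours later.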 Calls of active or inactive are those of the source. How the source made its calls: active means growth percent below 10; inactive means the rest.

Experiments:
Experiment in all cases: NCI-60 one-dose screen, 48 h (100 = growth as untreated, 0 = no growth, -100 = all killed)
Settings in all cases: 10 µM unless noted
NCI-H23 lung = test system: NCI-H23 lung
NCI-H226 lung = test system: NCI-H226 lung
NCI-H322M lung = test system: NCI-H322M lung
HOP-62 NSCLC = test system: HOP-62 NSCLC
NCI-H460 lung = test system: NCI-H460 lung
A549/ATCC NSCLC = test system: A549/ATCC NSCLC
786-0 renal = test system: 786-0 renal
COLO 205 colon = test system: COLO 205 colon
NCI-H522 lung = test system: NCI-H522 lung

Measured: growth

O=C1NN(C(=O)c2ccc(Cl)cc2)C(c2ccccc2)=N/C1=C\c1cn(-c2ccccc2)nc1-c1ccccc1
inactive: NCI-H23 lung 89.6% | NCI-H226 lung 106% | NCI-H322M lung 94.7% | HOP-62 NSCLC 90.3% | NCI-H460 lung 99.5% | A549/ATCC NSCLC 88% | 786-0 renal 90.7% | COLO 205 colon 109%

C=CCSc1n[nH]c(-c2cccs2)n1
inactive: NCI-H23 lung 104% | NCI-H226 lung 99.4% | NCI-H322M lung 110% | HOP-62 NSCLC 94.3% | NCI-H460 lung 107% | NCI-H522 lung 92% | A549/ATCC NSCLC 98.8% | 786-0 renal 95.9% | COLO 205 colon 137%

CCCN=C1NC(=O)/C(=C/c2nc(-c3ccc(OC)cc3)n3ccccc23)S1
inactive: NCI-H23 lung 77.9% | NCI-H226 lung 84.6% | NCI-H322M lung 82.5% | HOP-62 NSCLC 98.8% | NCI-H460 lung 37.4% | NCI-H522 lung 88.1% | A549/ATCC NSCLC 73.3% | 786-0 renal 58.5% | COLO 205 colon 109%

N#Cc1c(Nc2ccccc2)nc2n(c1=O)-c1ccccc1Sc1ccccc1-2
inactive: NCI-H23 lung 88.5% | NCI-H226 lung 84.4% | NCI-H322M lung 90.7% | HOP-62 NSCLC 98.8% | NCI-H460 lung 90.7% | NCI-H522 lung 75.2% | A549/ATCC NSCLC 78.8% | 786-0 renal 90.2% | COLO 205 colon 84.1%

COc1ccc(C(=O)N2NC(=O)/C(=C/c3ccc(F)cc3)N=C2c2ccccc2)cc1
inactive: NCI-H23 lung 92.2% | NCI-H226 lung 96.5% | NCI-H322M lung 92% | HOP-62 NSCLC 99.3% | NCI-H460 lung 104% | NCI-H522 lung 93.3% | A549/ATCC NSCLC 86.4% | 786-0 renal 78.9% | COLO 205 colon 119%

CCN1CCN(CC(=O)N2c3cccc4cccc(c34)N(C(=O)CN3CCN(CC)CC3)C2c2cn(-c3ccccc3)nc2-c2cccc([N+](=O)[O-])c2)CC1
active: NCI-H226 lung -28.3% | HOP-62 NSCLC 0.226% | NCI-H460 lung -37.9% | NCI-H522 lung -64.7% | COLO 205 colon -66.9%
inactive: NCI-H23 lung 13.7% | NCI-H322M lung 25.3% | A549/ATCC NSCLC 12.9%

C=C1CCC2C(C)(CO)C(O)CCC2(C)C1C/C=C1/C(=O)OCC1Oc1ccccc1C (stereo unspecified)
inactive: NCI-H23 lung 94% | NCI-H226 lung 80% | NCI-H322M lung 98.6% | HOP-62 NSCLC 101% | NCI-H460 lung 104% | NCI-H522 lung 23.8% | A549/ATCC NSCLC 89.1% | 786-0 renal 98% | COLO 205 colon 105%

COC(=O)c1cc(=O)nc(N/N=C/c2ccco2)s1
inactive: NCI-H23 lung 106% | NCI-H226 lung 97.8% | NCI-H322M lung 96.2% | HOP-62 NSCLC 103% | NCI-H460 lung 106% | NCI-H522 lung 103% | A549/ATCC NSCLC 107% | 786-0 renal 114% | COLO 205 colon 116%

CC(=O)Oc1csc(N(C(C)=O)c2cccc(C(F)(F)F)c2)n1
inactive: NCI-H23 lung 94.7% | NCI-H226 lung 93.3% | NCI-H322M lung 99% | HOP-62 NSCLC 94.4% | NCI-H460 lung 102% | NCI-H522 lung 83.1% | A549/ATCC NSCLC 92.3% | COLO 205 colon 107%

Cc1cc(C2=NNC(=O)Cc3cc4c(cc32)OCCO4)cc(C)c1N
inactive: NCI-H23 lung 44.2% | NCI-H226 lung 75.1% | NCI-H322M lung 44.9% | HOP-62 NSCLC 37.4% | NCI-H460 lung 17.6% | A549/ATCC NSCLC 50.7% | 786-0 renal 32.5%
active: NCI-H522 lung -20.1% | COLO 205 colon 9.99%

O=c1c2sc3ncccc3c2nnn1-c1ccccc1
inactive: NCI-H23 lung 99.1% | NCI-H226 lung 100% | NCI-H322M lung 114% | HOP-62 NSCLC 105% | NCI-H460 lung 106% | NCI-H522 lung 111% | A549/ATCC NSCLC 102% | 786-0 renal 100% | COLO 205 colon 114%

N[C@@H]1CCN(C(=O)c2cc3cc(Cl)c(F)c(F)c3[nH]2)C1
inactive: NCI-H23 lung 92.8% | NCI-H226 lung 75% | NCI-H322M lung 87.1% | HOP-62 NSCLC 84.4% | NCI-H460 lung 99.8% | NCI-H522 lung 80.1% | A549/ATCC NSCLC 93.6% | 786-0 renal 86.6% | COLO 205 colon 110%

CN(CCCCN(C[C@H]1Cc2ncccc2CN1)[C@H]1CCCc2cccnc21)C1CCC(F)(F)CC1
inactive: NCI-H23 lung 107% | NCI-H226 lung 78.4% | NCI-H322M lung 95.5% | HOP-62 NSCLC 68.2% | NCI-H460 lung 99.5% | NCI-H522 lung 89.6% | A549/ATCC NSCLC 84% | 786-0 renal 82.5% | COLO 205 colon 87.8%

CN(C)c1oc(C2OC2c2ccccc2)nc1C#N (stereo unspecified)
inactive: NCI-H23 lung 95.2% | NCI-H226 lung 80.7% | NCI-H322M lung 81.6% | HOP-62 NSCLC 75.6% | NCI-H460 lung 109% | NCI-H522 lung 87.7% | A549/ATCC NSCLC 90.8% | 786-0 renal 102% | COLO 205 colon 94.5%

COc1ccc(/C=C2\N=C(c3ccccc3)N(C(=O)c3ccccc3O)NC2=O)cc1
inactive: NCI-H23 lung 89.7% | NCI-H226 lung 101% | NCI-H322M lung 105% | HOP-62 NSCLC 99.1% | NCI-H460 lung 98.7% | NCI-H522 lung 100% | A549/ATCC NSCLC 97.3% | 786-0 renal 89.8% | COLO 205 colon 112%

COc1cc2c(cc1OCCCCCn1c3ccccc3c3ccccc31)N=C[C@@H]1CCCN1C2=O
active: NCI-H23 lung -25.5% | NCI-H226 lung -91.8% | HOP-62 NSCLC -38.5% | NCI-H460 lung -84.3% | NCI-H522 lung -22.3% | A549/ATCC NSCLC -66.9% | 786-0 renal -92.9% | COLO 205 colon -85.9%
inactive: NCI-H322M lung 16.2%
